An excerpt weighted towards active compounds, which were near 21% of everything screened.
SARS PLpro yeast: inhibitors of SARS-CoV papain-like protease in yeast; AID 485353; S. cerevisiae expressing SARS-CoV PLpro, growth rescue; Potency, µM (titrated, usually from 32.9 µM), hits mostly activators; actives 0.19% (n = 330,000); calls by dose curve; also: nearly all actives have a fitted effect of over 55% in size
Shiga inhibitor: blocks Shiga toxin action in Vero cells | Vero cells, Shiga toxin protein synthesis inhibition reporter | inhibition, % at 38.7 µM | actives 9.2% (n = 290,000) | AID 2315; in the data active = inhibition mostly above about 28%, no sharp cut-off; inactive = mostly below about 43%
Pf growth 48h: inhibits P. falciparum growth in the first generation, 48 h | P. falciparum luciferase growth in erythrocytes, 48 h | Potency, µM (doses to about 28.7 µM), actives largely listed as inhibitors | actives 5.9% (n = 310,000) | AID 504832
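Compounds are pin-transferred into medium, infected erythrocytes (2% hematocrit, 0.1% parasitemia final) are added, and plates sit one parasite generation at 37 C in 5% CO2. Detection reagent is then added and luminescence measured.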
Pf growth 96h: inhibits malaria parasite growth, 96 h | P. falciparum luciferase reporter growth, 96 h | Potency, µM (top dose mostly 28.7 µM), usual class: inhibitors | actives 6.9% (n = 320,000)
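P. falciparum expressing integrated firefly luciferase, in erythrocytes at 2% hematocrit, 0.05% parasitemia, incubated with compounds 96 h at 37 C, 5% CO2. Growth inhibition read as loss of luminescence; two-generation exposure targets delayed-death apicoplast inhibitors.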
NS1 function inh: blocks influenza NS1 protein function. Potency, µM (series often up to 46.1 µM). actives 0.4% (n = 270,000); calls by dose curve; also: actives are rising curves; nearly all actives have a fitted effect of over 50% in size
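A cell-based growth assay was used: compounds that relieve NS1-induced slow growth of budding yeast raise OD600. Assay medium was yeast nitrogen base with ammonium sulphate and -URA supplement, pH 6.0, with 2% galactose.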
CHX counter: counter-screen for Shiga toxin inhibitors: cycloheximide protein synthesis inhibition | actives 12% (n = 300,000) | max response, % | AID 2314 | cell reporter, cycloheximide protein synthesis inhibition counterscreen; in the data active = max response mostly above about 13%, no sharp cut-off; inactive = mostly below about 14%; also: read at 38.3 µM for the half of the compounds with a filed dose
A number is an active result; 0 = inactive; ? = inconclusive; - = not tested or not shown; + = active, no number; [ ] = dose if it differs, or a comment. Unless noted, calls follow the shape of the dose curve; as a rule, active = well fitted inhibition curve with a large enough effect; inconclusive = small, poorly fitted or top-dose-only effect, or another doubt; inactive = no such curve, though single readings can be large or run the other way.

SMILES	SARS PLpro yeast	Shiga inhibitor	Pf growth 48h	Pf growth 96h	NS1 function inh	CHX counter
CCC(C)NC(=O)c1cc(-c2ccc3c(c2)OCO3)on1 (stereo not drawn)	0	56.8	0	0	0	38.2
COCCNC(=O)Cn1cc(C(=O)c2ccco2)c2ccccc21	0	0	0	0[1.15 µM]	-	0
Nc1nnc(CC(=O)N/N=C/c2cccc([N+](=O)[O-])c2)s1	0	0	0	0	0	0
COc1ccc(CC(=O)Nc2nc(C)cs2)cc1OC	0	0	0	12µM	0	0
CCOC(=O)c1ccc(NC(=O)CCn2nnc3ccccc32)cc1	0	0	0	?	0	12
O=C(COC(=O)CNC(=O)c1sc2ccccc2c1Cl)Nc1cc(Cl)cc(Cl)c1	0	0	0[5.75 µM]	0	-	0
CC(C)=CC(O)C/C(C)=C/COc1ccc2ccc(=O)oc2c1 (stereo not drawn)	0	0	0	0	0	8.6
O=C(Nc1ccccc1C(=O)O)c1ccc2ccccc2n1	0	124	0	0	0	30
COc1ccc(Cl)cc1NC(=O)CNCC(c1ccccc1)N(C)C (stereo not drawn)	0	0	0	0	0	0
COc1ccccc1C(=O)NNC(=O)c1cccc(Cl)c1	0	0	0	0	0	28
CCOC(=O)C1=C(c2ccccc2)N2CCS(=O)(=O)N=C2S1	0	0	0	10.4µM	0	0
COc1ccccc1/C=C/CN1CCC(Oc2ccc(C(=O)N3CCCCC3)cc2)CC1	0	0	7.4µM	0	0	0
Cc1ccc(S(=O)(=O)Nc2cccc(-c3ccc(N4CCCCCC4)nn3)c2)cc1	0	89	0	0	0	39
C=CCn1c(NCc2c[nH]c3ccccc23)nc2ccccc21	0	27	0	0	0	17
COc1cc(C)c(Br)cc1S(=O)(=O)NCCN1CCOCC1	0	0	0[5.75 µM]	0	0	0
O=S(=O)(/N=C(/Nc1cccc2ccccc12)c1ccccc1)c1ccc(F)cc1	0	0	0	0	0	0
Cc1ccc(S(=O)(=O)NCC(=O)N(CC2CCCO2)C(C(=O)NC2CCCCC2)C(C)C)cc1 (stereo not drawn)	0	0	?	0	0	0
Cc1cc(C)c(S(=O)(=O)N2CCN(C(=O)CCOc3ccccc3C)CC2)c(C)c1	0	-	13.1µM	?	-	-
NNc1cc(C(=O)O)ccc1Cl	0	0	0	0	0	0
COc1ccc(N(CC(=O)Nc2ccccc2OC)S(=O)(=O)c2ccc(OC)c(OC)c2)cc1	0	0	0	0	?	0
COc1ccc(CCC(C)N2CCOCC2)cc1 (stereo not drawn)	0	0	0	0	0	0
CC(C)CC1NC(=O)N(CC(=O)Nc2ccc(OC(F)F)cc2)C1=O (stereo not drawn)	0	-	0	0	-	-
Cc1ccc(C(=O)N(C)Cc2ccc(N3CCOCC3)cc2)cc1S(=O)(=O)NCc1ccccc1	0	-	10µM	?	-	-
CC(=O)Nc1ccc2c(c1)nc(CN1CCCC1)n2C	0	0	0	-	0	0
O=C(Cc1ccc(S(=O)(=O)N2CCCCC2)cc1)NCc1ccc(Cl)cc1	0	-	?	0	-	-
SMILES	SARS PLpro yeast	Shiga inhibitor	Pf growth 48h	Pf growth 96h	NS1 function inh	CHX counter
Nc1nc(Cc2ccccc2)nc(Cc2ccccc2)c1-c1ccccc1	-	-	-	-	0	-
COc1ccc(/C=N/NC(=O)CCn2nnc3ccccc32)cc1	0	53	0	0	0	20
CCn1cc(C2=NC(c3ccccc3)CO2)c2ccccc21 (stereo not drawn)	?	0	0	0	0	0
CCN(CC)C(=O)C1CCC(CNS(=O)(=O)c2cccc3nsnc23)CC1 (stereo not drawn)	?	0	0	?	0	0
O=C(NCC1CCCO1)c1cc2cc(F)ccc2[nH]1 (stereo not drawn)	0	38	-	?	0	27
CC(=O)C(Cc1ccccc1)NC(=O)CN1CCN(Cc2ccccc2)CC1 (stereo not drawn)	0	0	0	0	-	0
CC(C)(C)C1=NN(C(=O)c2ccccc2)C(O)(C(C)(C)C)C1 (stereo not drawn)	0	34.3	0	?	0	13.0
Cc1ccc(CNC(=O)CCC2CCCN(Cc3cc4ccccc4o3)C2)o1 (stereo not drawn)	0	0	0	0	0	0
Cc1ccc(-c2ccc(C(=O)NCc3ccccc3)o2)c2ccccc12	0	0	?	10µM	0	0
CCOC(=O)/C=C/C(=O)Nc1ccccc1-c1ccccc1NC(=O)/C=C/C(=O)OCC	0	0	4.7µM	?	0	33
O=C(Cn1cnc2ccccc2c1=O)c1c[nH]c2ccccc12	0	0	0	6.6µM	0	0
NS(=O)(=O)c1cccc(NC(=O)COc2ccc([N+](=O)[O-])cc2)c1	0	0	9.3µM	0	-	0
COc1ccccc1/C=C/C=N/NC(=O)c1cccs1	0	116	?	0	0	44
O=C(O)CCN1C(=O)C2C3C=CC(C2C1=O)C1C(=O)N(CCC(=O)O)C(=O)C31 (stereo not drawn)	0	0	0	0	0	0
Cc1ccc(-c2nnc(N)o2)cc1	0	0	0	0	0	0
CC(C)OC(=O)c1ccc(N2C(=O)C3CC=CCC3C2=O)cc1 (stereo not drawn)	0	0	0	-	0[9.22 µM]	19.9
CCCCc1nnc(NC(=O)C2CCCO2)s1 (stereo not drawn)	0	53.3	0	?	0	14.7
CSc1nc(=O)n2cc(C)ccc2n1	0	0	0	0	0	0
NC(=O)c1sc2nc(-c3cccnc3)ccc2c1N	0	32	0	0	0	22
C=CCc1ccc(OCCn2cccc2C=O)c(OC)c1	0	116	0	0	0	49
CN1OC(c2ccccc2)=C(CO)C1c1ccccc1 (stereo not drawn)	0	0	0	0	0	0
C[C@H](CO)N1C[C@H](C)[C@H](CN(C)CC2CCCCC2)Oc2ccc(NS(=O)(=O)c3ccc(F)cc3)cc2CC1=O	0	-	-	-	-	-
CC(C)n1cnc2c(NCc3ccccc3)nc(NCCO)nc21	-	0	-	-	-	0
O=C(/C=C/c1cccc([N+](=O)[O-])c1)Nc1cccc(NC(=O)c2ccco2)c1	0	0	0	0	0	0
COc1ccc(/C=N/OCC(=O)Nc2nc3ccccc3s2)cc1	0	+	0	0	0	34
SMILES	SARS PLpro yeast	Shiga inhibitor	Pf growth 48h	Pf growth 96h	NS1 function inh	CHX counter
Cc1nn(-c2ccccc2)c(Cl)c1/C=N/O	0	0	0	?	0	0
O=S(=O)(Nc1nc2ccccc2nc1-[n+]1cccc(N=C([O-])c2ccccc2Cl)c1)c1ccccc1	0	0	8.3µM	8.3µM	0	0
COc1ccccc1CNC(=O)CN1C(=O)NC2(CCCc3sccc32)C1=O (stereo not drawn)	0	-	0	0	-	-
CN(C)c1ccc(C(=O)N2CCCC(CCC(=O)N3CCN(c4ccccn4)CC3)C2)cc1 (stereo not drawn)	0	0	?	?	0	0
O=C(N/N=C/C(Cl)=C\c1ccccc1)c1cccs1	0	81	?	3.7µM	0	51
N#Cc1ccccc1Sc1ccccc1C(=O)Nc1ccc2ccccc2c1	0	0	0	?	?	0
COc1ccc(C2CC23N=C(c2ccccc2)OC3=O)cc1 (stereo not drawn)	0	0	0	0	0	0
Cc1[nH]c(=O)[nH]c(=O)c1/C=N/NC(=O)[C@H](C)N	0	0	?	?	0	0
